From PubChem BioAssay (NCATS)
Records with an inconclusive call do not appear. Entries that show only a call come without a potency. The source made the active and inactive calls. Unless noted, the call rests on the fitted dose curve; in most records, active means well fitted curve in the direction sought with a large enough effect; inconclusive means small, poorly fitted or top-dose-only effect, or another doubt; inactive means no such curve, though single readings can be large; an effect the other way counts as inactive or inconclusive.

Tests used:
[1] = S16 Schwann cell PMP22 intronic element firefly luciferase assay (AID 624032); further: nearly all actives have a fitted effect of over 30% in size
Method in brief: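 Rat S16 Schwann cells stably carrying firefly luciferase driven by a PMP22 intronic element, in 10% FBS, treated 24 h at 37 C. ONE-Glo luminescence normalized to PTC124 control and DMSO (0%); curves classed by r2, magnitude and activity.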

[2] = test system: 7G8; assay: qHTS profiling for inhibitors of Plasmodium falciparum proliferation (AID 504749); further: nearly all actives have a fitted effect of over 60% in size; further: potency means the concentration at half of the fitted maximal effect; settings: P. falciparum in erythrocytes, SYBR Green DNA, 72 h; series mostly up to 28.7 µM
Method in brief: (§1)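 Readout was DNA-dye fluorescence from lysed cultures, ex 485/em 535 nm. Parasitized red cells had grown 72 h with compound; data scaled between 0.29 uM artemisinin and DMSO wells and corrected using vehicle-only plates.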

[3] = test system: CP260; assay: as above; settings: P. falciparum in erythrocytes, SYBR Green DNA, 72 h; series mostly up to 28.7 µM
Method in brief: as §1

[4] = test system: DIV17; assay: as above; settings: P. falciparum in erythrocytes, SYBR Green DNA, 72 h; series mostly up to 28.7 µM
Method in brief: as §1

[5] = test system: TAB109; assay: as above; settings: P. falciparum in erythrocytes, SYBR Green DNA, 72 h; series mostly up to 28.7 µM
Method in brief: as §1

[6] = test system: W2; assay: as above; settings: P. falciparum in erythrocytes, SYBR Green DNA, 72 h; series mostly up to 28.7 µM
Method in brief: as §1

[7] = molecular target: Tyrosyl-DNA phosphodiesterase 1 (Homo sapiens) (UniProt Q9NUW8); assay: Confirmation Assay for Inhibitors of Tyrosyl-DNA Phosphodiesterase (TDP1) (AID 489007); settings: recombinant human TDP1 enzymatic activity, dose-response; further: potency means the concentration at half of the fitted maximal effect; nearly all actives have a fitted effect of over 40% in size
Method in brief: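 Recombinant E. coli-expressed Tdp1 (1 nM final) was preincubated with compounds 15 min at room temperature, then reacted 5 min with 15 nM 5'-biotin/3'-phosphotyrosine-FITC DNA substrate; cleavage read as loss of AlphaScreen signal (10 ug/ml beads, 10 min).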

[8] = molecular target: Peroxisome proliferator-activated receptor delta (Homo sapiens) (UniProt Q03181); assay: qHTS assay for small molecule agonists of peroxisome proliferator-activated receptor delta signaling (AID 588534; calls by dose curve)
Method in brief: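 Cell-based beta-lactamase reporter assay run in agonist mode: cells seeded and incubated 5 hrs at 37 C, compounds added and incubated 18 hrs at 37 C. CCF4 dye fluorescence read after 2 hrs at RT; EC50 and efficacy from Hill fits.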

[9] = qHTS assay for small molecule antagonists of peroxisome proliferator-activated receptor delta signaling (AID 588535; active means well fitted inhibition curve with a large enough effect in the signal ratio, with a control signal flat, not every such curve was filed as active; the % refers to the signal ratio;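 on max response: cells co-treated with a PPAR-delta agonist as stimulator during compound exposure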); settings: HEK293T PPARd-UAS-bla, beta-lactamase FRET ratio, 18 h; 460 nm channel
Method in brief: (§2)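 Cells were seeded at 4000 per well in assay medium containing 2% charcoal/dextran FBS and held 5 hrs at 37 C. Compounds were then added for 18 hrs. CCF4 substrate was applied for 2 hrs at room temperature before fluorescence reading.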

[10] = molecular target: Peroxisome proliferator-activated receptor delta (Homo sapiens) (UniProt Q03181); assay: as above
Method in brief: as §2

[11] = molecular target: Vitamin D3 receptor (Homo sapiens) (UniProt P11473); assay: qHTS assay for small molecule antagonists of vitamin D receptor signaling (AID 588541; calls by dose curve;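 further: receptor activated by calcitriol during compound treatment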)
Method in brief: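 VDR-UAS-bla HEK293T cells in 2% charcoal-stripped FBS were stimulated with 1-alpha,25-dihydroxyvitamin D3 (3 nM final) plus compound for 16 h at 37 C. The beta-lactamase CCF4 readout was normalized to 50 nM agonist and DMSO, and Hill fits gave IC50.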

[12] = molecular target: Vitamin D3 receptor (Homo sapiens) (UniProt P11473); assay: qHTS assay for small molecule agonists of vitamin D receptor signaling (AID 588543; calls by dose curve)
Method in brief: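 qHTS in agonist mode: compound titrations stimulate a VDR-driven β-lactamase reporter in HEK293T cells over 16 h at 37 °C. Response normalized to 50 nM 1α,25-dihydroxyvitamin D3 = 100%, DMSO = 0%; Hill fitting gives EC50 and maximal response.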

Chain of Tyrosyl-DNA phosphodiesterase 1 (Homo sapiens) (Q9NUW8 whole entry, looked up): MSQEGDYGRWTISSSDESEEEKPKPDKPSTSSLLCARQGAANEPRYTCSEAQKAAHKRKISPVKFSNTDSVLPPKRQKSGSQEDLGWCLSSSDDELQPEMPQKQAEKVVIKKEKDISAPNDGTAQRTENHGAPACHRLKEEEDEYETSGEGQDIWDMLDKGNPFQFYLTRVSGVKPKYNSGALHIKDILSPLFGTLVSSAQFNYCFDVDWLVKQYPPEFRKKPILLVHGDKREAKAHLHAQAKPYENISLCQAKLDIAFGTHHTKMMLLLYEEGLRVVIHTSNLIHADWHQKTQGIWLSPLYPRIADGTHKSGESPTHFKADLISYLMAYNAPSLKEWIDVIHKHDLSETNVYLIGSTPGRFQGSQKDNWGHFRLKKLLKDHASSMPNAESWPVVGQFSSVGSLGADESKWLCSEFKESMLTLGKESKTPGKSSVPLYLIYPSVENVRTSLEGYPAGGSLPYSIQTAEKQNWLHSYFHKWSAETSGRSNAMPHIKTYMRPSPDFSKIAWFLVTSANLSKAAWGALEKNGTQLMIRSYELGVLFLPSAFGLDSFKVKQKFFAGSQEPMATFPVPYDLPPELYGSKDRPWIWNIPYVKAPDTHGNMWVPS
Chain of Vitamin D3 receptor (Homo sapiens) (P11473 whole entry, looked up): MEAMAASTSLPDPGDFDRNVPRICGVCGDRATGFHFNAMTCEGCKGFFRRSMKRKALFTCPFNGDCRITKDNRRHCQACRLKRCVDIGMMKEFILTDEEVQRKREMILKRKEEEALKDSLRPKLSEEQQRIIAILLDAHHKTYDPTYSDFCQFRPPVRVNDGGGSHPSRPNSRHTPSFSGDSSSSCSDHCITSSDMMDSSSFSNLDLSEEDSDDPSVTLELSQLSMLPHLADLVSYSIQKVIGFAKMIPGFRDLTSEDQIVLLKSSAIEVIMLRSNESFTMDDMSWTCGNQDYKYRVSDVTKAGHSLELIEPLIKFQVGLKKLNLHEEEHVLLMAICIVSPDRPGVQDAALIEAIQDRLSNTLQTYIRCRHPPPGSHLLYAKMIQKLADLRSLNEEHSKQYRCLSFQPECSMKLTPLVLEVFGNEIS
Chain of Peroxisome proliferator-activated receptor delta (Homo sapiens) (Q03181 whole entry, looked up): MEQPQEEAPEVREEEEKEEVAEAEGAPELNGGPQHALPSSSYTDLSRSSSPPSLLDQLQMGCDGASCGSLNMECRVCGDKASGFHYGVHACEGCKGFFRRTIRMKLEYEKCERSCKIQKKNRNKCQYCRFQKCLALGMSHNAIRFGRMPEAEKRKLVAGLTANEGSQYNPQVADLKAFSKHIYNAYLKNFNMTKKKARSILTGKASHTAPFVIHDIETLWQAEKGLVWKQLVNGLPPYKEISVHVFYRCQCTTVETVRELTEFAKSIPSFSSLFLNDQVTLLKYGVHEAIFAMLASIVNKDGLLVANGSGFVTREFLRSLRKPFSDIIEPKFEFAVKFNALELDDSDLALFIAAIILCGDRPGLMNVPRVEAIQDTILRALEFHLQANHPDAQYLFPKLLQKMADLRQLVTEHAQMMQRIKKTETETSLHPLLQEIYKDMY

C[C@]12C=CC(=O)C=C1CC[C@@H]1C2CC[C@]2(C)OC(=O)CCC12 (some centres undefined)
Potency [1]: inactive | Potency [2]: inactive | Potency [3]: inactive | Potency [4]: inactive | Potency [5]: inactive | Potency [6]: inactive

COc1ccc2c3c1O[C@H]1[C@@H](O)C=C[C@H]4C(C2)NCCC341 (some centres undefined)
Potency [1]: inactive | Potency [2]: inactive | Potency [3]: inactive | Potency [4]: inactive | Potency [5]: inactive | Potency [6]: inactive

CC(C)(O/N=C(\C(=O)N[C@@H]1C(=O)N2C(C(=O)[O-])=C(C[n+]3ccccc3)CS[C@@H]12)c1csc(N)n1)C(=O)O
Potency [7]: 15800 nM (active)

C[C@@H]1CC[C@H]2[C@@H](C)C(=O)O[C@@H]3OC4(C)CC[C@@H]1C32OO4 (some centres undefined)
Potency [2]: 1.6 nM (active) | Potency [3]: 10 nM (active) | Potency [4]: 9.5 nM (active) | Potency [5]: 4.5 nM (active) | Potency [6]: 3 nM (active)

C=C1Nc2ccccc2C(=O)N1c1ccccc1C
Potency [1]: inactive | Potency [2]: inactive | Potency [3]: inactive | Potency [4]: inactive | Potency [5]: inactive | Potency [6]: inactive

CCOC(=O)/C=C(C)/C=C/CC(C)CCCC(C)C (centres undefined)
Potency [1]: inactive | Potency [2]: inactive | Potency [3]: inactive | Potency [4]: inactive | Potency [5]: inactive | Potency [6]: inactive

CC(=O)Nc1ccc(N=Cc2c(O)n(Cc3ccco3)c(=O)[nH]c2=O)cc1
Potency [7]: 22400 nM (active)

Oc1cc(O)c2c(c1)OC(c1cc(O)c(O)c(O)c1)C(O)C2 (centres undefined)
Potency [7]: 5010 nM (active)

CCCN1CCCC2Cc3nc(N)ncc3CC21 (centres undefined)
Potency [1]: inactive | Potency [2]: inactive | Potency [3]: inactive | Potency [4]: inactive | Potency [5]: inactive | Potency [6]: inactive

CCOC(=O)CCCc1cc[c]([Sb](=[O])([OH])[OH])cc1
Potency [7]: 794 nM (active)

CCOc1ccc2nc(N=Nc3c(O)[nH]c(=O)[nH]c3=O)sc2c1
Potency [7]: 100000 nM (active)

OCC(O)[C@H]1O[C@@H]2O[C@H](C(Cl)(Cl)Cl)O[C@@H]2[C@H]1O (some centres undefined)
Potency [1]: inactive | Potency [2]: inactive | Potency [3]: inactive | Potency [4]: inactive | Potency [5]: inactive | Potency [6]: inactive

CCCCCc1cc(O)c2c(c1)OC(C)(C)C1CC=C(C)CC21 (centres undefined)
Potency [2]: 708 nM (active) | Potency [3]: 1780 nM (active) | Potency [4]: 1510 nM (active) | Potency [5]: 3160 nM (active) | Potency [6]: 1510 nM (active)

Cc1cc(C)cc(C(=O)OC2CC3CCC(C2)N3C)c1 (centres undefined)
Potency [2]: 8910 nM (active) | Potency [3]: inactive | Potency [5]: inactive

CN(C)c1ccc(/C=C2/C(=O)NC(=O)N(Cc3ccco3)C2=O)cc1
Potency [7]: 100000 nM (active)

[O]=[Sb]([OH])([OH])[c]1ccccc1
Potency [7]: 6310 nM (active)

CN1C2CCC1C(C(=O)O)C(OC(=O)c1ccccc1)C2 (centres undefined)
Potency [1]: inactive | Potency [2]: inactive | Potency [3]: inactive | Potency [4]: inactive | Potency [5]: inactive | Potency [6]: inactive

OC[C@@H](O)[C@H]1O[C@@H]2OC(C(Cl)(Cl)Cl)O[C@H]2[C@H]1O (some centres undefined)
Potency [1]: inactive | Potency [2]: inactive | Potency [3]: inactive | Potency [4]: inactive | Potency [5]: inactive | Potency [6]: inactive

Nc1nc(O)c(-c2ccccc2)o1
Potency [1]: inactive | Potency [2]: inactive | Potency [3]: inactive | Potency [4]: inactive | Potency [5]: inactive | Potency [6]: inactive

C[C@H](CCC(=O)O)[C@H]1CC[C@@H]2[C@H]3CC[C@H]4C[C@H](O)CC[C@]4(C)[C@@H]3CC[C@@]21C
Potency [7]: 100000 nM (active)

CC1(C)[C@@H](C=C(Cl)Cl)[C@@H]1C(=O)OCc1c(F)c(F)cc(F)c1F
Potency [2]: inactive | Potency [3]: inactive | Potency [4]: inactive

C=CC[N+]1(C)CCC23c4c5ccc(O)c4O[C@H]2C(=O)CC[C@@]3(O)C1C5 (some centres undefined)
Potency [1]: inactive | Potency [2]: inactive | Potency [3]: inactive | Potency [4]: inactive | Potency [5]: inactive | Potency [6]: inactive

Cc1ccc2c(c1)[C@@H]1CN(C)CC[C@H]1N2
Potency [2]: inactive | Potency [3]: inactive | Potency [4]: inactive | Potency [5]: inactive

CC1OC(O[C@H]2C[C@@H](O)[C@]3(CO)[C@@H]4C(CC[C@]3(O)C2)[C@@]2(O)CC[C@H](C3=CC(=O)OC3)[C@@]2(C)C[C@H]4O)C(O)C(O)C1O (some centres undefined)
Potency [1]: inactive | Potency [2]: inactive | Potency [3]: inactive | Potency [4]: inactive | Potency [5]: inactive

CCCCCC(O)C1C(=O)OC(C)C(O)\C=C/C=C\C=C/C=C\C=C(\C)C(O)C(O)C(O)CC(O)CC(O)CC(O)CC(O)CC1O (centres undefined)
Potency [1]: inactive | Potency [2]: inactive | Potency [3]: inactive | Potency [4]: inactive | Potency [5]: inactive | Potency [6]: inactive

C[C@H](N)Cc1ccccc1
Potency [1]: inactive | Potency [2]: inactive | Potency [3]: inactive | Potency [5]: inactive | Potency [6]: inactive

C#CCN1CC(=O)N(COC(=O)[C@@H]2[C@@H](C=C(C)C)C2(C)C)C1=O
outcome [8]: inactive | max response [9]: -9.7% | Potency [10]: inactive | Potency [11]: inactive | outcome [12]: inactive | Potency [2]: inactive | Potency [3]: inactive | Potency [4]: inactive | Potency [5]: inactive | Potency [6]: inactive
